Measurements published in PubChem BioAssay (NCI).
This is part of a sample that, as a whole, favours compounds with a hit. Of some 83,000 tested, about 20% had one in any assay.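 The endpoint reported here, percent growth, reads 100 for growth as untreated, 0 for no net growth and -100 for all cells dead.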 The source made the active and inactive calls. The calls were made as follows: active = growth percent below 10; inactive = the rest.

Legend:
Assay in all cases: NCI-60 one-dose screen, 48 h (100 = growth as untreated, 0 = no growth, -100 = all killed)
Details in all cases: 10 µM unless noted
NCI-H23 lung = system: NCI-H23 lung
NCI-H322M lung = system: NCI-H322M lung
HOP-62 NSCLC = system: HOP-62 NSCLC
NCI-H460 lung = system: NCI-H460 lung
HOP-92 NSCLC = system: HOP-92 NSCLC
NCI-H522 lung = system: NCI-H522 lung
786-0 renal = system: 786-0 renal
DU-145 prostate = system: DU-145 prostate
K-562 leukemia = system: K-562 leukemia
MALME-3M melanoma = system: MALME-3M melanoma
MDA-MB-231 breast = system: MDA-MB-231 breast
RXF 393 renal = system: RXF 393 renal
SF-268 CNS = system: SF-268 CNS
SF-295 CNS = system: SF-295 CNS
SF-539 CNS = system: SF-539 CNS
UACC-257 melanoma = system: UACC-257 melanoma
M14 melanoma = system: M14 melanoma
HCT-15 colon = system: HCT-15 colon
A549/ATCC NSCLC = system: A549/ATCC NSCLC
COLO 205 colon = system: COLO 205 colon

Measured: growth

Cc1sc2ncn(CC(=O)Nc3ccc(S(N)(=O)=O)cc3)c(=O)c2c1C
inactive: NCI-H23 lung 102% | NCI-H322M lung 96.8% | HOP-62 NSCLC 101% | NCI-H460 lung 105% | HOP-92 NSCLC 102% | NCI-H522 lung 92.5% | 786-0 renal 101% | DU-145 prostate 112% | K-562 leukemia 103% | MALME-3M melanoma 102% | MDA-MB-231 breast 102% | RXF 393 renal 114% | SF-268 CNS 97.9% | SF-295 CNS 104% | SF-539 CNS 96% | UACC-257 melanoma 97.7% | M14 melanoma 114% | HCT-15 colon 102%

O=C(CCc1nnc2sc(-c3ccc(Cl)cc3Cl)nn12)c1nc2ncccc2[nH]1
active: NCI-H23 lung -40.7% | HOP-62 NSCLC 2.87% | NCI-H460 lung -66.8% | HOP-92 NSCLC -62.1% | A549/ATCC NSCLC 4.78% | 786-0 renal -31.5% | COLO 205 colon -32.5% | DU-145 prostate -7.95% | K-562 leukemia 6.32% | MALME-3M melanoma -47.6% | MDA-MB-231 breast -43.5% | RXF 393 renal -93.1% | SF-295 CNS -56.8% | SF-539 CNS -21% | UACC-257 melanoma -25.3% | M14 melanoma -14.2% | HCT-15 colon -40.2%
inactive: NCI-H322M lung 11.7% | SF-268 CNS 36.9%

COc1ccc(CSc2nnc(SCC(=O)Nc3ccc(Cl)cc3)s2)cc1
active: SF-295 CNS -12.6%
inactive: NCI-H23 lung 80.5% | NCI-H322M lung 65.4% | HOP-62 NSCLC 89% | NCI-H460 lung 37.6% | HOP-92 NSCLC 78% | A549/ATCC NSCLC 62.4% | 786-0 renal 68.7% | COLO 205 colon 56.1% | DU-145 prostate 65.2% | K-562 leukemia 15.6% | MALME-3M melanoma 121% | MDA-MB-231 breast 72.1% | RXF 393 renal 104% | SF-268 CNS 70.5% | SF-539 CNS 86.6% | UACC-257 melanoma 99% | M14 melanoma 39.9% | HCT-15 colon 48.1%

CCCCC1CCc2cccc3c(SCC(=O)N(C)c4ccc(Cl)cc4)cc[n+]1c23 (stereo not drawn)
inactive: NCI-H23 lung 98.9% | NCI-H322M lung 110% | HOP-62 NSCLC 107% | NCI-H460 lung 109% | HOP-92 NSCLC 127% | A549/ATCC NSCLC 106% | 786-0 renal 106% | COLO 205 colon 108% | DU-145 prostate 108% | K-562 leukemia 91.5% | MALME-3M melanoma 106% | MDA-MB-231 breast 109% | RXF 393 renal 128% | SF-268 CNS 113% | SF-295 CNS 106% | SF-539 CNS 110% | UACC-257 melanoma 110% | M14 melanoma 105% | HCT-15 colon 110%

COc1ccccc1N1CCN(C(CNS(=O)(=O)c2ccc(Cl)cc2)c2cccnc2)CC1 (stereo not drawn)
active: SF-295 CNS 2.26%
inactive: NCI-H23 lung 96.6% | NCI-H322M lung 128% | HOP-62 NSCLC 94% | NCI-H460 lung 77.1% | HOP-92 NSCLC 79.5% | A549/ATCC NSCLC 90.8% | 786-0 renal 42.4% | COLO 205 colon 108% | DU-145 prostate 85.1% | K-562 leukemia 28.4% | MALME-3M melanoma 60.2% | MDA-MB-231 breast 71% | RXF 393 renal 36.3% | SF-268 CNS 90.8% | SF-539 CNS 64.9% | UACC-257 melanoma 120% | M14 melanoma 104% | HCT-15 colon 49%

COc1cc(/C=C2\CN(C)C/C(=C\c3cc(CN4CCCC4)c(O)c(OC)c3)C2=O)cc(CN2CCCC2)c1O
inactive: NCI-H23 lung 52.2% | NCI-H322M lung 84.7% | HOP-62 NSCLC 82% | NCI-H460 lung 34.1% | HOP-92 NSCLC 66.8% | A549/ATCC NSCLC 85.6% | 786-0 renal 72.2% | COLO 205 colon 49% | DU-145 prostate 60.8% | K-562 leukemia 19.4% | MALME-3M melanoma 86% | MDA-MB-231 breast 58.9% | RXF 393 renal 68.9% | SF-268 CNS 61.3% | SF-295 CNS 100% | SF-539 CNS 68.2% | UACC-257 melanoma 93.7% | M14 melanoma 99.1% | HCT-15 colon 88%

CCCCCCCCCCOC(=O)c1ccccc1C(=O)OCCCC
inactive: NCI-H23 lung 107% | NCI-H322M lung 108% | HOP-62 NSCLC 107% | NCI-H460 lung 120% | HOP-92 NSCLC 91.3% | NCI-H522 lung 91.2% | 786-0 renal 106% | COLO 205 colon 117% | DU-145 prostate 114% | K-562 leukemia 99.9% | MALME-3M melanoma 157% | SF-268 CNS 109% | SF-539 CNS 103% | UACC-257 melanoma 111% | M14 melanoma 100% | HCT-15 colon 111%

Fc1ccc(Oc2ccc(Nc3ncnc4onc(-c5ccccc5)c34)cc2)cc1
inactive: NCI-H23 lung 104% | NCI-H322M lung 87.9% | HOP-62 NSCLC 105% | NCI-H460 lung 102% | HOP-92 NSCLC 88.8% | A549/ATCC NSCLC 90.1% | 786-0 renal 97.3% | COLO 205 colon 122% | DU-145 prostate 95.2% | K-562 leukemia 113% | MALME-3M melanoma 93.2% | MDA-MB-231 breast 70.7% | RXF 393 renal 115% | SF-268 CNS 83% | SF-295 CNS 99.7% | SF-539 CNS 90.1% | UACC-257 melanoma 88.3% | M14 melanoma 104% | HCT-15 colon 103%
